This is a sample that favours compounds with a hit; in the whole collection about 4.5% have one here.
Beta cell apopt: beta cell apoptosis inhibition; INS-1E cytokine-induced death, ATP luminescence, 48 h; percent of positive-control rescue, neutral wells zero; protection from apoptosis, % (concentration not given with the values); AID 435005; 300,000 compounds, 0.8% hits;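 active means Every replicate reaches about 75%, or at least half do and their mean reaches it too, limit read from the data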;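 further: higher means more ATP so stronger rescue from cytokine killing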
Jurkat NFkB inh: inhibitors of the PMA/ionomycin-induced NF-kB reporter in Jurkat cells; PMA/ionomycin-induced NF-kB luciferase reporter, luminescence; inhibition, % at 4 µM; AID 435003; 330,000 compounds, 0.53% hits; in the data active means inhibition above about 50%
697 NFkB inh: inhibitors of the PMA/ionomycin-induced NF-kB reporter in 697 B cells. AID 435022. 697 B-cell NF-kB luciferase reporter, 16 h. 330,000 compounds, 0.33% hits. inhibition, % at 4 µM; in the data active means inhibition above about 35%
Gli-Sufu block: antagonists of Gli-Sufu signaling. Sufu-KO-LIGHT fibroblasts, Gli luciferase reporter luminescence. inhibition, % at 5 µM. 340,000 compounds, 0.74% hits;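 active means inhibition above about 55%, limit read from the data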
CSC inhib: blocks cancer stem cells | inhibition, % at 7.5 µM | AID 2717 | cancer stem cell-like cells viability, luminescence | 300,000 compounds, 1.1% hits; in the data active means inhibition above about 75%; tested in HMLE shEcad cells
Mdm2 MdmX PPI: human Mdm2/MdmX binding inhibition. O15151+Q00987. 330,000 compounds, 3% hits. SaOS-2 split-luciferase Mdm2/MdmX complementation, luminescence. AID 485346. inhibition, % at 8 µM;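 active means inhibition of at least 50% at 8 µM in the primary screen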
Mdm2-MdmX conf: human Mdm2/MdmX binding inhibition, confirmed. shares compounds with Mdm2 MdmX PPI. inhibition, % at 8 µM. 10,000 compounds, 55% hits. luminescent assay; in the data active means inhibition above about 40%
FLuc counter: full-length luciferase inhibition in Mdm2/MdmX counter-screen | shares compounds with Mdm2 MdmX PPI | SaOS-2 full-length luciferase counterscreen, luminescence | inhibition, % at 8 µM | 6,200 compounds, 77% hits | AID 504607;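 active means mean inhibition at 8 µM reaching about 37%, which flags the compound as non-specific, limit read from the data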;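 further: p53-null SaOS-2 cells with luciferase driven by a doxycycline-inducible promoter; compound on cells about two nights before reading with doxycycline added after day one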
Each line names hits and unclear results; the compound was inactive in the other large screens (follow-up assays come after a bar, where shown).

CCCC(=O)NC(c1ccco1)c1cc(Cl)c2cccnc2c1O (stereo not drawn)	Beta cell apopt 82, Mdm2 MdmX PPI 65 | Mdm2-MdmX conf 46 | FLuc counter inactive
O=C(Nc1cccc(Cl)c1)N1CCN2C(=O)c3ccccc3C12c1ccccc1 (stereo not drawn)	none
Cc1ccc(OCCn2c(NC(=O)c3ccco3)nc3ccccc32)cc1	none
COC(=O)N1CCc2c(sc(NC(=O)C3=COCCO3)c2C#N)C1	Mdm2 MdmX PPI 56 (no result: Beta cell apopt) | Mdm2-MdmX conf 75 | FLuc counter 66
CCOC(=O)c1c(-c2ccc(OC)cc2)csc1NC(=O)COc1ccc2c(C)cc(=O)oc2c1	Mdm2 MdmX PPI 61 | Mdm2-MdmX conf inactive
COc1cc(/C=C/C(=O)c2ccc(O)cc2)ccc1OCC#N	Mdm2 MdmX PPI 87 | Mdm2-MdmX conf 78 | FLuc counter inactive
CCOC(=O)N1CCC(NC(=O)CSCc2nc(-c3ccc(OC)cc3)oc2C)CC1	none
Cc1ccc(CNCc2cc3c(C(C)(C)C)nn(-c4ccccc4)c3[nH]c2=O)cc1	Mdm2 MdmX PPI 50 | Mdm2-MdmX conf inactive
CC(=O)N(Cc1ccccc1)C(CC(=O)NCc1ccccc1)C(=O)O (stereo not drawn)	none (no result: Beta cell apopt, Jurkat NFkB inh, 697 NFkB inh, CSC inhib, Mdm2 MdmX PPI)
NS(=O)(=O)c1ccc(NC(=S)N2CCN(C(=O)C3CCCO3)CC2)cc1 (stereo not drawn)	none
Cc1csc(SC(C)c2nc3scc(-c4ccccc4)c3c(=O)[nH]2)n1 (stereo not drawn)	none
CCn1c(=O)n(CC)c2cc(N3CCCC3)c(NC(=O)c3cc(Cl)ccc3OC)cc21	Mdm2 MdmX PPI 64 | Mdm2-MdmX conf inactive
Cc1ccc2nc(NC(=O)c3ccccn3)sc2c1	Beta cell apopt 79, Gli-Sufu block 78, CSC inhib 84, Mdm2 MdmX PPI 100 | Mdm2-MdmX conf 90 | FLuc counter 56
N#CCSc1nc2c(cc1C#N)CCCC2	none (no result: Beta cell apopt)
COc1cccc(CNS(=O)(=O)c2ccccc2Br)c1OC	none (no result: Beta cell apopt, Jurkat NFkB inh, 697 NFkB inh, CSC inhib, Mdm2 MdmX PPI)
COC(=O)C1=C(N)Oc2cc(N(C)C)ccc2C1c1ccccc1OC (stereo not drawn)	Mdm2 MdmX PPI 61 (no result: Beta cell apopt) | Mdm2-MdmX conf 40 | FLuc counter 42
O=C(CN1CCCc2ccccc21)N/N=C/c1c(O)ccc2ccccc12	CSC inhib inconclusive, Mdm2 MdmX PPI 81 | Mdm2-MdmX conf 91 | FLuc counter inactive
O=C(c1nnsc1S(=O)(=O)c1ccc(Cl)cc1)N1CCOCC1	Mdm2 MdmX PPI 95 (no result: Beta cell apopt, CSC inhib) | Mdm2-MdmX conf 68 | FLuc counter inactive
O=C(CCl)Nc1cn(-c2ccccc2)nc1-c1ccc(F)cc1	Mdm2 MdmX PPI 86 | Mdm2-MdmX conf 44 | FLuc counter inactive
COc1ccc(-c2nsc3c(N4CCN(S(=O)(=O)c5ccccc5F)CC4)ncnc23)cc1	none
O=Cc1[nH]c2ccccc2c1N(C(=O)CCl)c1ccc([N+](=O)[O-])cc1	Mdm2 MdmX PPI 97 | Mdm2-MdmX conf 94 | FLuc counter inactive
COc1ccc(C(C)=O)cc1CSc1nnc(-c2ccc(Cl)cc2)n1-c1ccccc1	Mdm2 MdmX PPI 63 | Mdm2-MdmX conf 49 | FLuc counter inactive
O=C(COc1ccc(-c2ccccc2)cc1)N1CCN(S(=O)(=O)Cc2ccccc2)CC1	Mdm2 MdmX PPI 57 | Mdm2-MdmX conf 59 | FLuc counter 75
COc1ccc(C)cc1Nc1n[n+](C)c(-c2c3ccccc3cc3ccccc23)s1	none
Cc1ccc(Oc2c(C(N)=O)cc([N+](=O)[O-])cc2[N+](=O)[O-])cc1	CSC inhib active, Mdm2 MdmX PPI 95 | Mdm2-MdmX conf 95 | FLuc counter 52
Cc1[nH]c(=O)c(C#N)c(C)c1CCC(=O)NCc1ccc(Cl)cc1	none
C[C@H](NC(=O)N1CCn2c1nc1ccccc12)C(=O)N1CCCCC1	none
CNC(=O)c1c(O)c2cccc3c2n(c1=O)CCC3	Mdm2 MdmX PPI 74.5 (no result: Beta cell apopt, CSC inhib) | Mdm2-MdmX conf 83.7 | FLuc counter 46.6
Cc1ccc(SCC(=O)OCc2csc(CC(=O)Nc3ccccc3C)n2)cc1C	none (no result: CSC inhib)
Cc1cc2c(SCC(=O)NCC3CCCO3)ncnc2s1 (stereo not drawn)	none (no result: Beta cell apopt, CSC inhib)
O=C(OCn1cncn1)c1ccc(Cl)cc1Cl	none
O=C(Nc1ccc2c(c1)C(=O)N(c1ccccc1)C2=O)c1cccs1	Mdm2 MdmX PPI 50.3 | Mdm2-MdmX conf inactive
O=C(Cc1sc(-c2ccccc2Cl)nc1-c1ccccc1)Nc1ccccc1	Mdm2 MdmX PPI 72.2 | Mdm2-MdmX conf inactive
COc1ccccc1[C@]1(C)ON(c2ccccc2C(F)(F)F)C1=O	Mdm2 MdmX PPI 92 | Mdm2-MdmX conf 77 | FLuc counter 37
CCCCNC(=S)N(CCO)Cc1cc2cc3c(cc2[nH]c1=O)OCCO3	none
COCc1ccc(C(=O)N2CCCC(Nc3ccc(C(C)C)cc3)C2)o1 (stereo not drawn)	none
COc1ccc(OC)c2[nH]c(C(=O)N/N=C/c3ccccc3O)cc12	Beta cell apopt 96.3, Gli-Sufu block 58.7, Mdm2 MdmX PPI 81.6 | Mdm2-MdmX conf 71.4 | FLuc counter inactive
O=C(NCCc1ccccn1)c1cncc(Br)c1	none
O=C(/C=C/c1cccc(F)c1)OCC(=O)N1CCCc2ccccc21	none
COc1ccccc1C(CC(=O)Nc1ccc(Cl)cc1)c1ccc(OC(C)C)cc1 (stereo not drawn)	none
COc1ccc(-c2nc(N)ncc2Oc2ccccc2Br)c(O)c1	none

Compound activity: PubChem BioAssay, several laboratories
